This note sets out measurements from PubChem BioAssay (NCI).

Some test systems named below: SR leukemia; RPMI-8226 leukemia; OVCAR-8 ovarian; OVCAR-5 ovarian; OVCAR-4 ovarian; SK-OV-3 ovarian; IGROV1 ovarian; HS 578T breast; NCI/ADR-RES ovarian.
Holding throughout (assay): NCI-60 one-dose screen, 48 h (100 = growth as untreated, 0 = no growth, -100 = all killed)
Common to all, as to conditions: 10 µM unless noted

Molecules are shown by their SMILES. About 83,000 compounds went through this panel and 20% of them were active in at least one assay; those are over-represented in the sample as a whole.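 Compound tested at a single concentration for 48 hours in 96-well plates; a percent growth value below 10 was scored as active.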 A number with no mark means an inactive call. The source made the active and inactive calls.

Consider `CNC(=O)Nc1ccc(Nc2cc(-c3ccc(-n4cccn4)cc3)[nH]n2)c(C)c1`, for which the growth in the experiment on SR leukemia is 89%; in the experiment with RPMI-8226 leukemia, 93.3%; with OVCAR-8 ovarian it was 102%; in the experiment on OVCAR-5 ovarian it was 111%; in the experiment on OVCAR-4 ovarian it was 102%; in the experiment on SK-OV-3 ovarian, 107%. In addition, the growth in the experiment with IGROV1 ovarian was 108%; with HS 578T breast it was 116%; with NCI/ADR-RES ovarian, 99.8%.
`CN1CCN(CCCCCC(=O)Nc2nc(-c3cccc(NS(=O)(=O)c4cccc5c(N(C)C)cccc45)c3)cs2)CC1`: the growth was -4.68% (active) with SR leukemia; 34.9% in the experiment on RPMI-8226 leukemia; 87.8% in the experiment with OVCAR-8 ovarian; 91.6% in the experiment with OVCAR-5 ovarian; 89.6% with OVCAR-4 ovarian; 105% in the experiment on SK-OV-3 ovarian. In addition, the figures for the growth in the experiment with IGROV1 ovarian, with HS 578T breast and in the experiment with NCI/ADR-RES ovarian were 87.8%, 73.1% and 94.1%, respectively.
For the compound `O=C(/C=C/c1csc(Br)n1)NO`, the growth was 13.8% in the experiment on SR leukemia; 9.04% (active) with RPMI-8226 leukemia; 22.3% with OVCAR-8 ovarian; 10.7% in the experiment with OVCAR-5 ovarian; 65.1% in the experiment with OVCAR-4 ovarian; 38.2% in the experiment on SK-OV-3 ovarian. In addition, the growth is 16.7% in the experiment on IGROV1 ovarian, 44.3% in the experiment with HS 578T breast and 1.04% (active) in the experiment on NCI/ADR-RES ovarian.
As for `NS(=O)(=O)c1ccc(Nc2nc(Nc3ccccc3)nc(N3N=C(c4ccc(Cl)cc4)CC3c3ccc(Cl)cc3)n2)cc1` (configuration not stated), the growth was 5.52% (active) in the experiment with SR leukemia; 37.1% with RPMI-8226 leukemia; 68.4% in the experiment on OVCAR-8 ovarian; 43.2% in the experiment on OVCAR-5 ovarian; 49.5% in the experiment with OVCAR-4 ovarian; 64.9% with SK-OV-3 ovarian. Besides, the results for the growth in the experiment with IGROV1 ovarian, with HS 578T breast and in the experiment on NCI/ADR-RES ovarian were 34.3%, 78.8% and 62.4%, respectively.
Turning to `COc1ccc(N2CCN(C3=C(Cl)C(=O)c4ncccc4C3=O)CC2)cc1`, the growth in the experiment on SR leukemia was 0.311% (active); in the experiment on RPMI-8226 leukemia it was 23.2%; with OVCAR-8 ovarian, 74.8%; in the experiment on OVCAR-5 ovarian, 112%; with OVCAR-4 ovarian, 48.2%; with SK-OV-3 ovarian, 81%. In addition, the growth is 80.7% in the experiment on IGROV1 ovarian, 70.2% with HS 578T breast and 86.6% in the experiment on NCI/ADR-RES ovarian.
Consider `O=C1[C@@H]2Cc3c([nH]c4ccccc34)[C@@H](c3ccc(Cl)cc3)N2C(=O)CN1C1CCN(Cc2ccccc2)CC1`, for which the growth with SR leukemia is -25.3% (active); with RPMI-8226 leukemia it was 18.9%; in the experiment with OVCAR-8 ovarian, 43.9%; in the experiment on OVCAR-5 ovarian it was 90.1%; with OVCAR-4 ovarian, 49.1%; in the experiment with SK-OV-3 ovarian, 80.5%. Further, the growth in the experiment on IGROV1 ovarian was 29%; with HS 578T breast it was 65.9%; in the experiment on NCI/ADR-RES ovarian, 51.2%.
Regarding `COc1ccc(-c2cc(-c3ccc(N(C)C)cc3)n3c(n2)nc2ccccc23)cc1`, the growth was 50.8% in the experiment with SR leukemia; 23.1% in the experiment with RPMI-8226 leukemia; 39.8% in the experiment with OVCAR-8 ovarian; 95.5% in the experiment on OVCAR-5 ovarian; 56.7% in the experiment with OVCAR-4 ovarian; 55.5% in the experiment with SK-OV-3 ovarian. Further, the values for the growth with IGROV1 ovarian, in the experiment with HS 578T breast and in the experiment with NCI/ADR-RES ovarian were 77.6%, 82.4% and 59.5%, respectively.
Regarding `CCC1=Cc2c(OC)cccc2OC12C=Cc1c(OC)cccc1O2` (configuration not stated), the growth in the experiment on SR leukemia was 15.2%; with RPMI-8226 leukemia, 25.2%; in the experiment on OVCAR-8 ovarian, 24.3%; in the experiment with OVCAR-5 ovarian it was 36.5%; with OVCAR-4 ovarian it was 76.7%; with SK-OV-3 ovarian, 56.5%. In addition, the growth is 29.8% in the experiment with IGROV1 ovarian, 28.4% with HS 578T breast and -24.2% (active) in the experiment on NCI/ADR-RES ovarian.
Take `O=C1[C@@H]2Cc3c([nH]c4ccccc34)[C@@H](c3ccc(Cl)cc3)N2C(=O)CN1C1CCN(Cc2c(F)cccc2F)CC1`: the growth in the experiment on SR leukemia was -4.42% (active); in the experiment with RPMI-8226 leukemia, 12.5%; with OVCAR-8 ovarian, 43.7%; in the experiment with OVCAR-5 ovarian, 59.4%; with OVCAR-4 ovarian it was 44.8%; in the experiment with SK-OV-3 ovarian, 68.5%. For the same compound, the growth is 25.6% in the experiment on IGROV1 ovarian, 53.8% in the experiment on HS 578T breast and 42.5% with NCI/ADR-RES ovarian.
Turning to `COc1cc(C(=O)c2cc(C(C)=O)c3cccc(C)n23)cc(OC)c1OC`, the growth with SR leukemia is 17%; in the experiment on RPMI-8226 leukemia, 51.2%; with OVCAR-8 ovarian, 50.8%; in the experiment on OVCAR-5 ovarian it was 65.8%; with OVCAR-4 ovarian, 74.1%; in the experiment on SK-OV-3 ovarian, 46.6%. Further, the figures for the growth with IGROV1 ovarian, with HS 578T breast and in the experiment with NCI/ADR-RES ovarian were 43.9%, 44.2% and 22.1%, respectively.
For `Cc1csc(/N=C(N)/N=C(\N)c2cccc(C#N)c2)n1`, the growth in the experiment on SR leukemia was 30.2%; in the experiment with RPMI-8226 leukemia, 87.8%; with OVCAR-8 ovarian, 85.8%; in the experiment with OVCAR-5 ovarian it was 106%; in the experiment with OVCAR-4 ovarian it was 97.2%; with SK-OV-3 ovarian it was 76.3%. For the same compound, the growth with IGROV1 ovarian is 77.7%; with HS 578T breast it was 83.1%; in the experiment with NCI/ADR-RES ovarian, 58.3%.
With `Fc1cccc(Cl)c1/C=N/Nc1nc(N/N=C/c2c(F)cccc2Cl)nc(N2CCCCC2)n1`, the growth with SR leukemia was 16.1%; in the experiment with RPMI-8226 leukemia it was 3.27% (active); in the experiment on OVCAR-8 ovarian, 25.8%; in the experiment on OVCAR-5 ovarian it was 27.8%; in the experiment on OVCAR-4 ovarian, 21%; in the experiment with SK-OV-3 ovarian, 39.1%. For the same compound, the growth is 17.7% in the experiment on IGROV1 ovarian, 33.3% with HS 578T breast and 15.2% with NCI/ADR-RES ovarian.
In the case of `CCCCCCNC(=O)Oc1ccc(/C(=C(/C)c2ccc(Cl)cc2)c2ccc(OCCN3CCCCCC3)cc2)cc1`, the growth was 2.59% (active) in the experiment with SR leukemia; 64.3% in the experiment with RPMI-8226 leukemia; 78.2% in the experiment with OVCAR-8 ovarian; 83% in the experiment on OVCAR-5 ovarian; 61% in the experiment on OVCAR-4 ovarian; 96% with SK-OV-3 ovarian. The growth with IGROV1 ovarian is 68.4%; in the experiment with HS 578T breast it was 63.8%; in the experiment with NCI/ADR-RES ovarian it was 79.4%.
